This note sets out measurements from PubChem BioAssay (Tox21).

Values joined by “and” are separate entries in the source; they are usually repeats but may differ in a detail not shown here. Equal values may be shown once. Active and inactive are the calls of the source. Where a call stands in place of a potency, no number is given. Calls come from the whole dose curve.
Potency is the fitted concentration of half-maximal effect.

Estrogen receptor (Homo sapiens), sequence (P03372 whole entry, looked up): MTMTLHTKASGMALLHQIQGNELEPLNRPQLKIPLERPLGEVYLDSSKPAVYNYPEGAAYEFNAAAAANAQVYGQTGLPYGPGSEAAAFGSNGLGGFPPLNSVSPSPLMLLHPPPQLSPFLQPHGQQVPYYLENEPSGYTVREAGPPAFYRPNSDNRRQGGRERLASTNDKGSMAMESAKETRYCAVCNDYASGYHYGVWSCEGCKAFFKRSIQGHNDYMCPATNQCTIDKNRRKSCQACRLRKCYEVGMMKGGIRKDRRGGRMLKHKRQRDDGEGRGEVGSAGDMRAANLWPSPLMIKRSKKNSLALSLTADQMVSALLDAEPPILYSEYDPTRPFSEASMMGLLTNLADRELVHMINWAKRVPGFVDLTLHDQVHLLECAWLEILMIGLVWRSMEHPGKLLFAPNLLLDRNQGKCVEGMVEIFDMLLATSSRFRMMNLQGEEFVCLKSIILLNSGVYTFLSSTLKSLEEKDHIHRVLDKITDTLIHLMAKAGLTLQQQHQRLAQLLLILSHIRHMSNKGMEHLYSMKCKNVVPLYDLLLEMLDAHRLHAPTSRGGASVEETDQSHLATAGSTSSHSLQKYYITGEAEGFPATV

This test has as its target Estrogen receptor (Homo sapiens) (UniProt P03372). Description: qHTS assay to identify small molecule agonists of the estrogen receptor alpha (ER-alpha) signaling pathway in the presence of an antagonist (AID 1259383). For activation: top concentration of the series differs between compounds. Note: nearly all actives have a fitted effect of over 15% in size. As to conditions: VM7Luc4E2 cells, ERE-luciferase, +ICI-182,780, 22 h; series mostly up to 92.4 µM; activation: at the top concentration. The procedure, abridged: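 Agonist-mode confirmation in the presence of the ER antagonist ICI-182,780 at 10.0nM final. Breast-derived VM7Luc4E2 reporter cells were exposed to compounds for 22hr, and ERE-driven luciferase was quantified by luminescence.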
(In general: Quantitative high-throughput screening tests each substance at several concentrations.)
As to `N#Cc1nn(-c2c(Cl)cc(C(F)(F)F)cc2Cl)c(N)c1S(=O)C(F)(F)F` (stereo not given), the Potency entry is “inactive”.
On the same count and under the same terms, as for `CC[n+]1c(-c2ccccc2)c2cc(N)ccc2c2ccc(N)cc21`, the entry is “inactive”; as for `O=[N+]([O-])c1ccc(Cl)c([N+](=O)[O-])c1`, “inactive”.
Same read-out and setting: as for `O=[N+]([O-])c1ccc(Nc2ccccc2)cc1`, the entry is “inactive”.
The same measure, in the same setting: as for `C[N+](C)(C)CC(=O)[O-]`, the entry is “inactive”; as for `CCCCOCCOC(C)=O`, “inactive”.
As to `O=C(O)CF`, the Potency result is “inactive”.
The same measure, in the same setting: under `CC1(C)Cc2cccc(O)c2O1` stands “inactive”; under `Clc1cccc(C(Cl)(Cl)Cl)n1`, “inactive”; under `COP(=S)(OC)SCn1nnc2ccccc2c1=O`, “inactive”.
The same measure, in the same setting: as for `Clc1ccc(C(Cl)(Cl)Cl)cc1`, the entry is “inactive”; as for `COc1ccc(O)c(C(C)(C)C)c1`, “inactive”; as for `CCCCCCCC[N+](C)(CCCCCCCC)CCCCCCCC`, “inactive”.
Consider `Nc1ccc2ccccc2c1`, for which the “activation” value is 9.06% (inactive).
Regarding `CCC[CH2][Sn]([Cl])([Cl])[CH2]CCC`, the Potency result was “inactive”.
For `CC(C)(O)C(=O)Nc1ccc([N+](=O)[O-])c(C(F)(F)F)c1`, the Potency result was “inactive”.
Still for that read-out and setting: as for `C[C@]12CCC(=O)C=C1CC[C@@H]1[C@@H]2CC[C@@]2(C)[C@H]1CC[C@]2(C)O`, the figure is 11.3 µM (active) and 10.6 µM (active); as for `CCOP(=S)(OCC)SCSC(C)(C)C`, “inactive”.
For the compound `CC1=C(C(=O)Nc2ccccc2)SCCO1`, the “activation” value was 10.4% (inactive).
Consider `O=NN1CCOCC1`, for which the Potency result was “inactive”.
On the same count and under the same terms, as for `CNC(=S)S`, the entry is “inactive”; as for `CC(C)Nc1ccc(Nc2ccccc2)cc1`, “inactive”.
Consider `C[N+](C)(C)C`, for which the Potency entry was “inactive”.
Same read-out and setting: as for `CCCCOCC1CO1` (stereo not given), the entry is “inactive”; as for `CCCCC(C#N)(Cn1cncn1)c1ccc(Cl)cc1` (stereo not given), “inactive”.
